SMILES strings stand for the structures. About 240 (13%) of roughly 1,900 compounds were called active. These entries were drawn from the full list. Values without a mark were called inactive.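 Rule for the calls: active = mean inhibition at least 40% at 20 µM, or signal 3 deviations below plate average, so some actives read negative; inactive = the rest.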

The target in the test is Prothrombin (Bos taurus) (UniProt P00735). The test can be described thus: blocking of thrombin cleavage of Ub4 substrate – biochemical, fluorescence polarization, single concentration, counter-screen for Rpn11 inhibitor project, confirmation (AID 602333).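 Note: plate controls were thrombin with DMSO for no effect and buffer wells lacking thrombin for full effect.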 Conditions: bovine thrombin cleavage of Ub4-pepOG, at 20 µM, active compounds read high.
Chain of Prothrombin (Bos taurus) (P00735 whole entry, looked up): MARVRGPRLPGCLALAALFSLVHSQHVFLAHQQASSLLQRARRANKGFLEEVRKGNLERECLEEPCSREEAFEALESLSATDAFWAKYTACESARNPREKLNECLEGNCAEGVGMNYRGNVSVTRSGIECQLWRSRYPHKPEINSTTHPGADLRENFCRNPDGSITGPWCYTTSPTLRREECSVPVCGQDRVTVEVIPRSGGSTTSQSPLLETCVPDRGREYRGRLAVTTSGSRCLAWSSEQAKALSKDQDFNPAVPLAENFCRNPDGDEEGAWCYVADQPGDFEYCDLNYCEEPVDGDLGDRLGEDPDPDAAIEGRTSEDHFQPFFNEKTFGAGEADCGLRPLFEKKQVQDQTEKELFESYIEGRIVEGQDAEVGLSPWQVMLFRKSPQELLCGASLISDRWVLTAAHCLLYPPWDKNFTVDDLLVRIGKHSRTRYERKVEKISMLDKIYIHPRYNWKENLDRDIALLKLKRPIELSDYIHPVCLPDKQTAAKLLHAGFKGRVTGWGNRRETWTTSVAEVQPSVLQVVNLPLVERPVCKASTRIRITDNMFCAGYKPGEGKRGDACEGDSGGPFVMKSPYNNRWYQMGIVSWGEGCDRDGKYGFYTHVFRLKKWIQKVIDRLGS
`CCc1ccc(NC(=O)CS(=O)CC(=O)NCCCc2ccccc2)cc1` (stereo not given): the inhibition (commonly the drop in the measured response relative to a control, in per cent) was 5.42%.
For the molecule `Cc1cccc(OCc2nnc(SCc3nc4cc(C(F)(F)F)ccc4c(=O)[nH]3)o2)c1`, the inhibition is 42.8% (active).
To `COc1ccc(NC(=O)Cn2c(-c3ccc(OC)cc3)cn(-c3ccc(C)cc3)c2=O)cc1` belongs 29.3%; to `Cc1nc2ccccc2nc(=O)c1NNc1ccc([N+](=O)[O-])cc1`, 28.5%.
To `C=CC1=C(C(=O)O)N2C(=O)[C@@H](NC(=O)/C(=N/OCC(=O)O)c3csc(N)n3)[C@H]2SC1` belongs -49.6%; to `Cc1ccc(N=Cc2c(O)cc(C)oc2=O)c(C)c1`, 8.99%; to `COc1cccc(-c2nn(-c3ccccc3)cc2/C=C(\C#N)C(=O)NCCCn2ccnc2)c1`, 3.86%.
To `Cc1cc(/C=N/Nc2ccc([N+](=O)[O-])cn2)c(C)n1-c1cccc(C(=O)O)c1` belongs -0.18%.
Take `Cc1ccc2cc(C#N)c(NCCNC(=S)NCCCN3CCOCC3)nc2c1`: the inhibition is -7.45%.
Consider `CN(C)CCOC1c2ccccc2-c2ccccc21`, for which the inhibition is -14%.
Consider `COc1ccc(-n2c(SCC(=O)Nc3sc4c(c3C#N)CCCC4)nnc2-c2ccc(O)cc2)cc1`, for which the inhibition was -8.59%.
For `Cc1ccc(Nc2ccccc2N)cc1` the value was 15.5%; for `COc1cc(/C=C2/SC(=S)N(Cc3ccccc3)C2=O)cc(OC)c1O`, 30.8%; for `N#Cc1ccc(C(=O)Nc2cccc3cccnc23)c(F)c1`, -28.1%.
Consider `CCN(CC)C(=O)CSc1nc2ccccc2n1CC(=O)N1CCN(c2ccccc2OC)CC1`, for which the inhibition was -2.4%.
To `CCOc1cc(/C=C2\SC(N3CCCC(C)C3)=NC2=O)ccc1O` (stereo not given) belongs 10%; to `CS(=O)(=O)c1ccc2c(c1)SC1=NC(=O)/C(=C/c3ccco3)C(=N)N12`, 26%.
Take `CC(C)(C)NC(=O)CSC(=Nc1ccccc1F)NC#N`: the inhibition is 4.77%.
Regarding `CCC/C=C(\CCC)C(NC(=O)Cc1ccccc1)c1ccc(C(=O)OC)cc1` (stereo not given), the inhibition is -11.1%.
As to `CSC1=N/C(=C\C=C\c2cccs2)C(=O)S1`, the inhibition is 3.5%.
As to `CC(C)Oc1ccc(/C=C(\NC(=O)/C=C/c2ccco2)C(=O)NCCc2nc3ccccc3[nH]2)cc1`, the inhibition was 21%.
To `COC1=C/C(=C/c2c(N)n3nc(CC(=O)N4CCOCC4)sc3nc2=O)C=CC1=O` belongs 36%; to `Oc1c(CN2CCCC2)cc(COCc2ccccc2)c2cccnc12`, -28.1%.
To `CCOc1ccc(-n2c(O)c(/C=N/Nc3nnc(C)c(=O)[nH]3)c3ccccc3c2=O)cc1` belongs -1.67%; to `CCOc1ccc(NC(=O)c2ccc(NC(=O)COC(=O)c3ccc(NC(=O)CC#N)cc3)cc2)cc1`, -22.9%; to `Cc1nc2ccccc2n1C(=O)N1CCOCC1`, -8.33%.
For `CCN1CCCC1CNC(=O)c1cc2c(=O)n(C)c3ccccc3c2n1C` (stereo not given) the value was -4.94%; for `CCNCc1cc2cc(C)ccc2[nH]c1=O`, 7.4%.
With `Cc1oc2c(C)c3oc(=O)c(CC(=O)N[C@@H](CC(C)C)C(=O)N[C@@H](Cc4ccccc4)C(=O)O)c(C)c3cc2c1C`, the inhibition is 29.3%.
To `Cc1nc2ccc(C(=O)N3CCSCC3)cc2s1` belongs -9.73%; to `CC(C)CC1C(=O)N(Cc2cn(Cc3ccco3)nn2)CCS(=O)(=O)N1Cc1ccc(-c2ccc(Cl)c(Cl)c2)cc1` (stereo not given), -6.74%; to `Cc1ccc(Nc2nc(Cl)c(C=O)s2)cc1`, 47% (active).
On to `COc1cccc(NC(=O)C(C)Oc2ccccc2)c1` (stereo not given), for which the inhibition was -2.75%.
To `O=C(CSc1cccc2cccnc12)N/N=C/c1cccnc1` belongs -13.1%; to `Cc1ccc(NC(=O)CN2CCc3ccccc3C2)cc1`, -14.3%.
As for `CC(=O)c1sc(N/N=C/c2ccc(C(C)C)cc2)nc1C`, the inhibition is -6.77%.
For `CCCS(=O)(=O)N1CCCC(C(=O)NCc2ccco2)C1` (stereo not given) the value was -12.9%; for `CC1CCN(c2ccc3c(c2)S(=O)(=O)c2cc(C(=O)O)ccc2C3=O)CC1`, 18.1%; for `C/C(=N/Nc1nc(-c2ccccc2)c(CC(=O)O)s1)c1ccccc1`, 11.8%.
For `C=CCn1c(=S)[nH]c2scc(-c3ccco3)c2c1=O` the value was -8.62%.
For `Cc1ccc(-c2nnc(-c3ccc(NC(=O)c4cccs4)cc3)o2)cc1` the value was -6.56%; for `CCCCCCCCCCOC(=O)Cn1c(COc2cccc(OC)c2)[n+](C)c2ccccc21`, -11.8%; for `COc1ccc(Cl)cc1NC(=O)CCS(=O)(=O)c1ccc(Br)cc1`, -12.6%.
For `C=CCn1c(SCC(=O)NCc2ccccc2)nnc1-c1cc(Br)ccc1O`, the inhibition was -3.07%.
On to `COc1ccc(CNC(=O)c2nnn(CC(=O)Nc3cc(C)cc(C)c3)c2N)cc1`, for which the inhibition is -6.95%.
As for `Cc1c(N=Nc2ccc(N(C)C)cc2)c(=O)n(-c2ccccc2)n1C`, the inhibition was 37.7%.
For `Cc1sc2nc(COC(=O)C(NC(=O)c3ccc(Cl)cc3Cl)C(C)C)[nH]c(=O)c2c1C` (stereo not given) the value was 13.5%; for `Cc1c(NC(=O)CSc2cccc3cccnc23)c(=O)n(-c2ccccc2)n1C`, -11.3%; for `CCOc1cc(/C=C2\SC(N3CCCCC3)=NC2=O)ccc1O`, 21%.
For `COC(=O)c1ccc(OCC(=O)NC(C)(C)C)cc1`, the inhibition is -4.55%.
To `CCCOc1ccc(Cn2c(O)cc(=O)[nH]c2=O)cc1` belongs 7.31%; to `COc1ccc(CC(=O)Nc2ccc(-c3nnc(-c4ccc(C)cc4)o3)cc2)cc1`, -14.6%.
For `Nc1nonc1-n1nnc(C(=O)N/N=C/c2cc(Br)ccc2O)c1CSC1=NCCS1` the value was 2.28%; for `CC(=O)/C(=N\Nc1ccc(Cl)cc1Cl)Sc1cccc2cccnc12`, 1.24%.
For `CCc1ccc(-c2cc(C(=O)NCc3ccco3)c3ccccc3n2)s1` the value was 33.8%; for `CN=c1scc(-c2cc(OC)ccc2OC)n1/N=C/c1c(C)[nH]c2ccccc12`, 30%; for `O=C(O)c1ccc(NN=CC2=C(N3CCOCC3)/C(=C/c3ccccc3)CC2)cc1`, 46.5% (active).
`Cc1cc(/C=C2/SC(=O)N(CC(=O)N3CCCC3)C2=O)ccc1N1CCOCC1`: the inhibition is 23.9%.
To `CCN1CCN(c2cc3nc(C)n(Cc4ccccc4)c(=O)c3cc2NC(=O)c2ccccc2F)CC1` belongs -5.14%; to `COc1ccc2[nH]c(=O)c(-c3noc(-c4ccc(F)cc4)n3)cc2c1`, 2.93%.
To `Cc1cc(OCC(=O)Nc2nccs2)c2c(C)c(C)c(=O)oc2c1` belongs -9.45%; to `O=C1NC(=O)C2C1C(c1ccc([N+](=O)[O-])cc1)=NN2Cc1ccccc1` (stereo not given), 15.8%; to `Oc1ccc(/C=N/Nc2nc(-c3ccccc3F)nc3ccccc23)c(O)c1`, 5.18%.
In the case of `CC(=O)Nc1ccccc1Sc1ccc2c3c(cccc13)C(=O)N(c1ccc(C)cc1)C2=O`, the inhibition is 4.95%.
For `O=C(CSc1nc2ccccc2c(=O)[nH]1)Nc1nc(-c2ccc(Br)cc2)cs1` the value was -3.66%.
To `Cc1ccc(NC(=O)c2c(NC(=O)CCC(=O)O)sc3c2CCCCC3)cc1` belongs -10.8%.
To `N#Cc1c(-c2cccs2)nc(SCC(=O)c2ccc(Br)cc2)[nH]c1=O` belongs 15.6%.
In the case of `C=CC[n+]1c(-c2ccc(C)cc2)csc1NNC(=O)Nc1ccccc1`, the inhibition is 4.61%.
For `O=C(COc1cccc(F)c1)Oc1ccc(C(=O)c2ccccc2)cc1` the value was -6.51%; for `O=C(CCS(=O)(=O)c1cccc2nonc12)NCCc1ccccc1Cl`, -6.4%; for `CCOc1ccc(-n2c(O)c(/C=N/c3ccnn3Cc3ccncc3)c3ccccc3c2=O)cc1`, 82.5% (active).
In the case of `CCOC(=O)N1CCC(NC(=O)C(NS(=O)(=O)c2ccc3c(c2)CCN3C(=O)CC)C(C)C)CC1` (stereo not given), the inhibition was 1.81%.
For `CCC(C)Cn1c(O)cc2nn(-c3nc4ccccc4s3)c(=O)c-2c1C` (stereo not given) the value was 3.33%.
On to `NC(N)=N/N=C/c1ccc(OCc2ccc(Cl)cc2Cl)cc1`, for which the inhibition is -36.6%.
Turning to `CCCCCCSc1ccc([C@@H]2[C@H]3C(=O)N(CC)C(=O)[C@H]3[C@]3(C(=O)OC)CCCCN23)cc1`, the inhibition is 60.5% (active).
For `O=C(OCc1cc2ccccc2[nH]c1=O)c1cccnc1` the value was -12.2%.
On to `O=C(Nc1ccc(-c2nnc(-c3ccccc3)o2)cc1)c1ccc(Br)o1`, for which the inhibition is -5.94%.
To `COc1cccc(/C=C(/CC(=O)Nc2ccc(N3CCOCC3)cc2)c2nc3ccccc3s2)c1` belongs 7.25%.
Consider `CN(C)c1ccc(-n2cccc2/C=C2/SC(=Nc3ccc(F)cc3)NC2=O)cc1`, for which the inhibition was -29.3%.
On to `CC(C)Cn1c(CCC(=O)O)ccc1-c1cccs1`, for which the inhibition is -22.2%.

(Values after PubChem BioAssay AID602333 (Sanford-Burnham Center for Chemical Genomics, 2012).)
